The record followed here is PubChem BioAssay (EPA / NIEHS).

Active and inactive are the calls of the source. Rule for the calls: active = hit-call score of the fitted dose curve at least 0.9, where 1 is the maximum; inactive = score below 0.9.

Read-out in assay [1]: Monokine induced gamma interferon (MIG), CXCL9 (gene 4283)
Kind of assay: BSK_hDFCGF_MIG: BioMAP Diversity Plus: hDFCGF Assay for Monokine induced gamma interferon (MIG) Biomarker Activity (AID 2283063). To be noted: primary human foreskin fibroblasts; actives raise or lower the signal. In short, it runs like this:
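ELISA read-out of MIG from primary human dermal fibroblasts 24 h post-dosing. Gain or loss of signal fitted bidirectionally, DMSO as baseline.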

Read-out in assay [2]: Matrix Metallopeptidase 1 (MMP1), MMP1 (gene 4312)
Kind of assay: BSK_hDFCGF_MMP1: BioMAP Diversity Plus: hDFCGF Assay for Matrix Metallopeptidase 1 (MMP1) Biomarker Activity (AID 2283064). Particulars: primary human foreskin fibroblasts; actives raise or lower the signal. In short, it runs like this:
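MMP1 levels quantified by ELISA 24 h after dosing human dermal fibroblast cultures, with parallel SRB total-protein staining for overt cytotoxicity. Data fitted in both directions against DMSO baseline.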

Read-out in assay [3]: Vascular cell adhesion molecule 1 (VCAM1), VCAM1 (gene 7412)
In words: BSK_hDFCGF_VCAM1: BioMAP Diversity Plus: hDFCGF Assay for Vascular cell adhesion molecule 1 (VCAM1) Biomarker Activity (AID 2283065). Particulars: primary human foreskin fibroblasts; actives raise or lower the signal. In short, it runs like this:
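Primary human foreskin fibroblasts (hDFCGF system) were dosed with chemical and VCAM-1 was measured by ELISA 24 h later. Bidirectional curve fitting used DMSO as negative control and activity baseline.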

Read-out in assay [4]: Plasminogen activator inhibitor-1 (PAI1), SERPINE1 (gene 5054)
Kind of assay: BSK_hDFCGF_PAI1: BioMAP Diversity Plus: hDFCGF Assay for Plasminogen activator inhibitor-1 (PAI1) Biomarker Activity (AID 2283066). Particulars: primary human foreskin fibroblasts; actives raise or lower the signal. The method in brief:
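PAI-1 levels in human dermal foreskin fibroblasts were quantified by ELISA 24 h after dosing, with gain or loss analysed against DMSO. Overt cytotoxicity was checked by sulforhodamine B total-protein staining in parallel cultures.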

Read-out in assay [5]: Intercellular Adhesion Molecule 1 (ICAM1), ICAM1 (gene 3383)
Kind of assay: BSK_KF3CT_ICAM1: BioMAP Diversity Plus: KF3CT Assay for Intercellular Adhesion Molecule 1 (ICAM1) Biomarker Activity (AID 2283067). Particulars: primary human keratinocytes with fibroblasts; actives raise or lower the signal. In short, it runs like this:
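Human keratinocyte plus foreskin fibroblast primary co-culture was exposed to chemical for 24 h. ICAM-1 was then quantified by ELISA, and the data were fit bidirectionally against DMSO as the negative control and baseline.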

Read-out in assay [6]: Interferon-gamma inducible Protein 10 (IP10), CXCL10 (gene 3627)
In words: BSK_KF3CT_IP10: BioMAP Diversity Plus: KF3CT Assay for Interferon-gamma inducible Protein 10 (IP10) Biomarker Activity (AID 2283068). To be noted: primary human keratinocytes with fibroblasts; actives raise or lower the signal. The method in brief:
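KF3CT co-culture (keratinocytes + foreskin fibroblasts), 24 h compound, IP-10 by ELISA; bidirectional fit vs DMSO baseline.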

Assay [7] in a line: BSK_KF3CT_SRB: Viability Assessment in the BioMAP Diversity Plus: KF3CT Assay (AID 2283069).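 Note: read 24 h after compound addition.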 To be noted: primary human keratinocytes with fibroblasts. In short, it runs like this:
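Cytotoxicity was gauged by SRB staining (0.1% SRB, 10% TCA fixation, 560 nm) of parallel cultures at 24 h. The cells were primary human skin keratinocytes co-cultured with fibroblasts, and activity was fitted in both directions against DMSO.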

Read-out in assay [8]: Interleukin-1 alpha (IL1a), IL1A (gene 3552)
In words: BSK_KF3CT_IL1a: BioMAP Diversity Plus: KF3CT Assay for Interleukin-1 alpha (IL1a) Biomarker Activity (AID 2283070). To be noted: primary human keratinocytes with fibroblasts; actives raise or lower the signal. In short, it runs like this: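 IL-1a was detected by ELISA 24 h after chemical treatment of a co-culture of human skin keratinocytes and foreskin fibroblasts. Gain or loss of signal was fitted against the DMSO baseline.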

Read-out in assay [9]: TIMP metallopeptidase inhibitor 2 (TIMP2), TIMP2 (gene 7077)
Kind of assay: BSK_KF3CT_TIMP2: BioMAP Diversity Plus: KF3CT Assay for TIMP metallopeptidase inhibitor 2 (TIMP2) Biomarker Activity (AID 2283071). To be noted: primary human keratinocytes with fibroblasts; actives raise or lower the signal. The method in brief:
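TIMP-2 measured by ELISA at 24 h in human keratinocyte/fibroblast primary co-cultures exposed to chemicals. Both increases and decreases were fitted against DMSO. Parallel cultures were stained with SRB for total protein as an overt-cytotoxicity check.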

Read-out in assay [10]: Transforming growth factor beta 1 (TGFb1), TGFB1 (gene 7040)
Kind of assay: BSK_KF3CT_TGFb1: BioMAP Diversity Plus: KF3CT Assay for Transforming growth factor beta 1 (TGFb1) Biomarker Activity (AID 2283072). To be noted: primary human keratinocytes with fibroblasts; actives raise or lower the signal. In short, it runs like this:
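ELISA quantifies TGF-b1 at 24 h post-dose in a primary human skin co-culture of keratinocytes and fibroblasts, with gain or loss judged against DMSO. Parallel SRB total-protein staining flags overt cytotoxicity.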

Read-out in assay [11]: C-C motif chemokine 2 (Homo sapiens) (UniProt P13500)
In words: BSK_KF3CT_MCP1: BioMAP Diversity Plus: KF3CT Assay for Monocyte Chemoattractant Protein 1 (MCP1/CCL2) Biomarker Activity (AID 2283073). Particulars: primary human keratinocytes with fibroblasts; actives raise or lower the signal. The method in brief: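 Human keratinocyte plus foreskin fibroblast primary co-culture exposed to chemical for 24 h. MCP-1 levels measured by ELISA. Bidirectional curve fitting relative to DMSO negative control as baseline.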

Read-out in assay [12]: Matrix Metallopeptidase 9 (MMP9), MMP9 (gene 4318)
Kind of assay: BSK_KF3CT_MMP9: BioMAP Diversity Plus: KF3CT Assay for Matrix Metallopeptidase 9 (MMP9) Biomarker Activity (AID 2283074). To be noted: primary human keratinocytes with fibroblasts; actives raise or lower the signal. In short, it runs like this:
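MMP-9 quantified by ELISA after 24 h chemical treatment of primary human skin keratinocyte/fibroblast co-cultures; gain or loss fitted against DMSO, with parallel SRB staining (0.1% SRB, 560 nm) for overt cytotoxicity.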

Read-out in assay [13]: urokinase plasminogen activator (uPA), PLAU (gene 5328)
Kind of assay: BSK_KF3CT_uPA: BioMAP Diversity Plus: KF3CT Assay for urokinase plasminogen activator (uPA) Biomarker Activity (AID 2283075). To be noted: primary human keratinocytes with fibroblasts; actives raise or lower the signal. The method in brief:
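ELISA read-out of uPA 24 h after dosing human skin keratinocytes co-cultured with foreskin fibroblasts. Signal change fitted both ways relative to DMSO; sulforhodamine B on parallel cultures marks overt cytotoxicity.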

Read-out in another assay: CD40, CD40 (gene 958)
Kind of assay: BSK_LPS_CD40: BioMAP Diversity Plus: LPS Assay for CD40 Biomarker Activity (AID 2283076). Particulars: primary human HUVEC with PBMC; actives raise or lower the signal. The method in brief: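 Primary human umbilical vein endothelial cells co-cultured with peripheral blood mononuclear cells, LPS-stimulated, were dosed with chemical and read 24 h later. CD40 levels were measured by ELISA and fitted bidirectionally against DMSO as negative control and baseline.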

Read-out in assay [14]: E-selectin (Homo sapiens) (UniProt P16581)
In words: BSK_LPS_Eselectin: BioMAP Diversity Plus: LPS Assay for Eselectin Biomarker Activity (AID 2283077). Particulars: primary human HUVEC with PBMC; actives raise or lower the signal. In short, it runs like this: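 Human umbilical vein endothelial cells co-cultured with peripheral blood mononuclear cells under LPS stimulation; E-selectin measured by ELISA 24 h after chemical dosing. Activity fitted bidirectionally against DMSO as negative control and baseline.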

Read-out in assay [15]: Interleukin-8 (IL8), CXCL8 (gene 3576)
In words: BSK_LPS_IL8: BioMAP Diversity Plus: LPS Assay for Interleukin-8 (IL8) Biomarker Activity (AID 2283078). Particulars: primary human HUVEC with PBMC; actives raise or lower the signal. In short, it runs like this: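 Human umbilical vein endothelial cells co-cultured with PBMC were stimulated with LPS; IL-8 levels were measured by ELISA 24 h after chemical dosing. Activity was fitted bidirectionally against DMSO as negative control and baseline.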

Assay [16] is described as follows: BSK_LPS_SRB: Viability Assessment in the BioMAP Diversity Plus: LPS Assay (AID 2283079).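 Note: total protein by sulforhodamine B absorbance as a cytotoxicity measure; measured one day after compound addition; fitted in both directions against DMSO so loss or gain of signal counts.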 To be noted: primary human HUVEC with PBMC. The method in brief:
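Human umbilical vein endothelial cells co-cultured with PBMC (LPS system) were dosed for 24 h. Total protein was stained with 0.1% sulforhodamine B after 10% TCA fixation, read at 560 nm, and fitted bidirectionally against DMSO baseline.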

Read-out in assay [17]: Interleukin-1 alpha (IL1a), IL1A (gene 3552)
In words: BSK_LPS_IL1a: BioMAP Diversity Plus: LPS Assay for Interleukin-1 alpha (IL1a) Biomarker Activity (AID 2283080). To be noted: primary human HUVEC with PBMC; actives raise or lower the signal. The method in brief:
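Human umbilical vein endothelial cells co-cultured with peripheral blood mononuclear cells were LPS-stimulated and exposed to test chemicals for 24 h. IL-1 alpha was quantified by ELISA, with bidirectional curve fitting against DMSO as the negative control and baseline.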

Read-out in assay [18]: Monocyte Chemoattractant Protein-1 (MCP1), CCL2 (gene 6347)
In words: BSK_LPS_MCP1: BioMAP Diversity Plus: LPS Assay for Monocyte Chemoattractant Protein-1 (MCP1) Biomarker Activity (AID 2283081). Particulars: primary human HUVEC with PBMC; actives raise or lower the signal. The method in brief: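 HUVEC plus PBMC co-culture (human primary cells, LPS system) exposed to test chemical for 24 h; MCP-1 measured by ELISA. Bidirectional curve fitting against DMSO baseline; parallel SRB total-protein staining flags overt cytotoxicity.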

A short description of assay [19]: BSK_LPS_PGE2: BioMAP Diversity Plus: LPS Assay for Prostaglandin E2 (PGE2) Biomarker Activity (AID 2283082). Particulars: primary human HUVEC with PBMC; actives raise or lower the signal. In short, it runs like this:
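PGE2 release measured by ELISA in an LPS-activated co-culture of human umbilical vein endothelial cells and peripheral blood mononuclear cells, read at 24 h post-dosing. DMSO served as baseline for bidirectional curve fitting.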

E-selectin (Homo sapiens), sequence (P16581 whole entry, looked up): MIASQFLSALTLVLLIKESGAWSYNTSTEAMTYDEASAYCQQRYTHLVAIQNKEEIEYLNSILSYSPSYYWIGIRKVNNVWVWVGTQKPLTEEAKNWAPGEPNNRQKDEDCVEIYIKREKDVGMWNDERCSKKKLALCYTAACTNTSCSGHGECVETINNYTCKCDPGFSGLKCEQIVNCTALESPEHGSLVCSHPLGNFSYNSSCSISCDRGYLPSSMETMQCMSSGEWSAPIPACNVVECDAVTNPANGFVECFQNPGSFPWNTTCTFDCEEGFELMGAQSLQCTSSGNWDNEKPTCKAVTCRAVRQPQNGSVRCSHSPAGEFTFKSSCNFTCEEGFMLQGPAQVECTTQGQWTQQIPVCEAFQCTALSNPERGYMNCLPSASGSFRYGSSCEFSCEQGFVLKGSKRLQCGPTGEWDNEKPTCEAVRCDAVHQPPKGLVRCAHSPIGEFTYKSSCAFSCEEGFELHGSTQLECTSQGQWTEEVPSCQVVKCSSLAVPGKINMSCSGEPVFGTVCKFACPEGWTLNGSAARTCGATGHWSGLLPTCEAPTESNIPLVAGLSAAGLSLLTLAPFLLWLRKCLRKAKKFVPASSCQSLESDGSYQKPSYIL

`C[C@]12C=CC(=O)C=C1CC[C@H]1[C@@H]3C[C@@H](O)[C@](O)(C(=O)CO)[C@@]3(C)C[C@H](O)[C@@]12F`: the result in [1], in [3], in assay [4], in assay [5], in [6] and in assay [7] was inactive. The outcome in assay [8], in [9], in [10], in [11], in assay [12] and in assay [13] was inactive. Also, the outcome in the assay with CD40, CD40 (gene 958) is “inactive”; in assay [14], “inactive”; in assay [15], “inactive”; in assay [16] it was “inactive”; in assay [17], “inactive”; in [18] it was “inactive”. For the same compound, in assay [19], the outcome was inactive. Moreover, in assay [2], the AC50 (in general, the concentration giving half of the maximal activity seen) was 148 nM (active).

On to `CC(C)CC(C)O` (stereo not given), for which the result in assay [1], in assay [2], in assay [3], in assay [4], in [5] and in assay [6] was inactive. In addition, the result in assay [7], in assay [8], in assay [9], in assay [10], in assay [11] and in assay [12] was inactive. Also, the outcome in assay [13] was “inactive”; in the assay with CD40, CD40 (gene 958), “inactive”; in assay [14], “inactive”; in [15] it was “inactive”; in [16] it was “inactive”; in assay [17], “inactive”. The result in assay [18] and in [19] was inactive.

As for `CC(C)CCCCCCOC(=O)C1CCCCC1C(=O)OCCCCCCC(C)C` (stereo not given), the outcome in [1], in [2], in assay [3], in [4], in assay [5] and in [6] was inactive. Moreover, the result in assay [7], in assay [8], in assay [9], in assay [10], in assay [11] and in assay [12] was inactive. Further, the outcome in assay [13] is “inactive”; with CD40, CD40 (gene 958), “inactive”; in [14], “inactive”; in [15], “inactive”; in assay [16] it was “inactive”; in assay [17] it was “inactive”. Besides, the result in assay [18] and in [19] was inactive.
